# Laboratory results reported in PubChem BioAssay (NCI).
# Compounds without any hit were thinned out: in the full panel of roughly 83,000, 20% have a hit.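 Testing used 96-well plates and a 48-hour single-concentration exposure. Example: -40 means 40% of the starting cells died.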 The source made the active and inactive calls. How the source made its calls: active means growth percent below 10; inactive means the rest.
# System: CAKI-1 renal
# Experiment: NCI-60 one-dose screen, 48 h (100 = growth as untreated, 0 = no growth, -100 = all killed)
# Settings: 10 µM unless noted
row,Structure (SMILES),growth
1,O=c1oc2ccc(Br)cc2c(=O)n1-c1ccc(F)cc1F,-16.6% (active)
2,O=c1c2cc(F)cc(Cl)c2sc2c(Cl)nc3ccccc3c12,90.7% (inactive)
3,O=C(CCN1C(=O)c2ccccc2C1=O)Nc1ccc(Cl)cc1,68.4% (inactive)
4,O=c1oc2ccc(Cl)cc2c(=O)n1-c1ccc(Cl)cc1F,-16.8% (active)
5,O=C(Nc1ccc(F)cc1F)c1cc(Cl)ccc1O,-14.7% (active)
6,O=c1oc2ccc(I)cc2c(=O)n1-c1ccc(Cl)cc1F,-16.9% (active)
7,CC1=C(C(=O)OCC2CCN(C(=O)OC(C)(C)C)CC2)[C@@H](c2cccc(C#N)c2)C2=C(CC(C)(C)CC2=O)N1,38.4% (inactive)
8,COc1cccc(/C=C/C(=O)c2c(C)nc3ccccc3c2/C=C/c2ccccc2)c1OC,39.2% (inactive)
9,O=c1oc2ccc(F)cc2c(=O)n1-c1ccc(F)cc1F,16.4% (inactive)
10,O=C1c2cc(I)ccc2Oc2cc([N+](=O)[O-])ccc2N1c1ccc(Cl)cc1F,63.9% (inactive)
11,O=c1oc2ccc(-c3ccc(F)cc3F)cc2c(=O)n1-c1ccc(Cl)c(C(F)(F)F)c1,-8.76% (active)
12,COc1ccc(/C=C/C(=O)c2c(C)nc3ccccc3c2/C=C/c2ccccc2)cc1O,52.6% (inactive)
13,O=c1oc2ccc(-c3ccc(F)cc3F)cc2c(=O)n1-c1cccc(C(F)(F)F)c1,-12.6% (active)
14,COc1ccc(OC)c(/C=C/C(=O)c2c(C)nc3ccccc3c2/C=C/c2ccccc2)c1,54.4% (inactive)
15,O=C(CCc1nnc2sc(COc3ccccc3)nn12)c1nc2ncccc2[nH]1,84.4% (inactive)
16,O=C(COc1cc(O)c2c(=O)cc(-c3ccccc3)oc2c1)Nc1ccccc1,77.9% (inactive)
17,O=C(CCc1nnc2sc(-c3ccc(Cl)cc3Cl)nn12)c1nc2ncccc2[nH]1,-15.7% (active)
18,O=C1c2cc(Cl)ccc2Oc2cc([N+](=O)[O-])ccc2N1c1ccc(F)cc1F,59% (inactive)
19,O=C(CCc1nnc2sc(Cc3ccccc3Cl)nn12)c1nc2ncccc2[nH]1,74.4% (inactive)

row,Structure (SMILES),growth
1,Nc1ccc(-c2nn3c(CCC(=O)c4nc5ncccc5[nH]4)nnc3s2)c(O)c1,70.1% (inactive)
2,O=C(c1ccccc1)N(CCc1ccc(Cl)cc1)C(=S)N(C(=O)c1ccccc1)c1ccccc1,96.9% (inactive)
3,C#CCn1cc(C=C2C(=O)N(C)C(=O)N(C)C2=O)c2cc(Cl)ccc21,91.7% (inactive)
4,O=C(Nc1ccc(I)cc1F)c1cc(Br)ccc1O,-18.9% (active)
5,Cc1nc2ccccc2c(/C=C/c2ccccc2)c1C(=O)/C=C/c1ccc(Cl)cc1,12.6% (inactive)
6,O=C(Nc1ccc(F)cc1F)c1cc(Br)ccc1O,-26.3% (active)
7,O=C1NC(=S)NC(=O)C1=Cc1cn(Cc2cn(Cc3cccc4ccccc34)nn2)c2ccccc12,80.3% (inactive)
8,COc1c(B(O)O)cccc1-c1nc2ccc3n[nH]c(F)c3c2c2c1CCCC2,0.82% (active)
9,COc1c(B(O)O)cccc1-c1nc2ccc3[nH]ncc3c2c2c1C1CCC2C1 (stereo unspecified),1.43% (active)
10,O=C(c1ccccc1)N(C(=S)NCCc1ccc(Cl)cc1)c1ccc(Cl)cc1,42.1% (inactive)
11,O=C(Nc1ccc(I)cc1F)c1cc(F)ccc1O,-24.8% (active)
12,CC1=C(C(=O)OCC2CCN(C(=O)OC(C)(C)C)CC2)[C@H](c2cccc(Br)c2)C2=C(CC(C)(C)CC2=O)N1,26.6% (inactive)
13,O=c1oc2ccc(F)cc2c(=O)n1-c1ccc(Br)cc1F,-14.8% (active)
14,O=c1oc2ccc(I)cc2c(=O)n1-c1ccc(I)cc1F,-20.2% (active)
15,O=c1oc2ccc(I)cc2c(=O)n1-c1ccc(F)cc1F,-17.5% (active)
16,Cn1cc([C@@H]2Nc3ccc4[nH]ncc4c3[C@H]3[C@H]4CCC(C4)[C@H]32)c(C(F)(F)F)n1,35.3% (inactive)
17,O=C(Nc1ccc(Cl)cc1F)c1cc(Br)ccc1O,-10.7% (active)
18,O=c1oc2ccc(Cl)cc2c(=O)n1-c1ccc(I)cc1F,-16.3% (active)
19,O=C(Nc1ccc(I)cc1F)c1cc(Cl)ccc1O,-12% (active)

# System: A498 renal
# Experiment: as above
# Settings: 10 µM unless noted
row,Structure (SMILES),growth
1,O=c1oc2ccc(Br)cc2c(=O)n1-c1ccc(F)cc1F,-39% (active)
2,O=c1c2cc(F)cc(Cl)c2sc2c(Cl)nc3ccccc3c12,103% (inactive)
3,O=C(CCN1C(=O)c2ccccc2C1=O)Nc1ccc(Cl)cc1,103% (inactive)
4,O=c1oc2ccc(Cl)cc2c(=O)n1-c1ccc(Cl)cc1F,-71.7% (active)
5,O=C(Nc1ccc(F)cc1F)c1cc(Cl)ccc1O,-34.4% (active)
6,O=c1oc2ccc(I)cc2c(=O)n1-c1ccc(Cl)cc1F,-68.3% (active)
7,CC1=C(C(=O)OCC2CCN(C(=O)OC(C)(C)C)CC2)[C@@H](c2cccc(C#N)c2)C2=C(CC(C)(C)CC2=O)N1,75.3% (inactive)
8,COc1cccc(/C=C/C(=O)c2c(C)nc3ccccc3c2/C=C/c2ccccc2)c1OC,58.1% (inactive)
9,O=c1oc2ccc(F)cc2c(=O)n1-c1ccc(F)cc1F,-30.5% (active)
10,O=C1c2cc(I)ccc2Oc2cc([N+](=O)[O-])ccc2N1c1ccc(Cl)cc1F,91.4% (inactive)
11,O=c1oc2ccc(-c3ccc(F)cc3F)cc2c(=O)n1-c1ccc(Cl)c(C(F)(F)F)c1,-43.5% (active)
12,COc1ccc(/C=C/C(=O)c2c(C)nc3ccccc3c2/C=C/c2ccccc2)cc1O,106% (inactive)
13,O=c1oc2ccc(-c3ccc(F)cc3F)cc2c(=O)n1-c1cccc(C(F)(F)F)c1,-42.6% (active)
14,COc1ccc(OC)c(/C=C/C(=O)c2c(C)nc3ccccc3c2/C=C/c2ccccc2)c1,83.2% (inactive)
15,O=C(CCc1nnc2sc(COc3ccccc3)nn12)c1nc2ncccc2[nH]1,66.8% (inactive)
16,O=C(COc1cc(O)c2c(=O)cc(-c3ccccc3)oc2c1)Nc1ccccc1,98.8% (inactive)
17,O=C(CCc1nnc2sc(-c3ccc(Cl)cc3Cl)nn12)c1nc2ncccc2[nH]1,-68.6% (active)
18,O=C1c2cc(Cl)ccc2Oc2cc([N+](=O)[O-])ccc2N1c1ccc(F)cc1F,91.3% (inactive)
19,O=C(CCc1nnc2sc(Cc3ccccc3Cl)nn12)c1nc2ncccc2[nH]1,87.5% (inactive)

row,Structure (SMILES),growth
1,Nc1ccc(-c2nn3c(CCC(=O)c4nc5ncccc5[nH]4)nnc3s2)c(O)c1,75.3% (inactive)
2,O=C(c1ccccc1)N(CCc1ccc(Cl)cc1)C(=S)N(C(=O)c1ccccc1)c1ccccc1,92.3% (inactive)
3,C#CCn1cc(C=C2C(=O)N(C)C(=O)N(C)C2=O)c2cc(Cl)ccc21,70% (inactive)
4,O=C(Nc1ccc(I)cc1F)c1cc(Br)ccc1O,-62.1% (active)
5,Cc1nc2ccccc2c(/C=C/c2ccccc2)c1C(=O)/C=C/c1ccc(Cl)cc1,36.7% (inactive)
6,O=C(Nc1ccc(F)cc1F)c1cc(Br)ccc1O,-49.5% (active)
7,O=C1NC(=S)NC(=O)C1=Cc1cn(Cc2cn(Cc3cccc4ccccc34)nn2)c2ccccc12,83.7% (inactive)
8,COc1c(B(O)O)cccc1-c1nc2ccc3n[nH]c(F)c3c2c2c1CCCC2,65.7% (inactive)
9,COc1c(B(O)O)cccc1-c1nc2ccc3[nH]ncc3c2c2c1C1CCC2C1 (stereo unspecified),87.2% (inactive)
10,O=C(c1ccccc1)N(C(=S)NCCc1ccc(Cl)cc1)c1ccc(Cl)cc1,91.4% (inactive)
11,O=C(Nc1ccc(I)cc1F)c1cc(F)ccc1O,-58.9% (active)
12,CC1=C(C(=O)OCC2CCN(C(=O)OC(C)(C)C)CC2)[C@H](c2cccc(Br)c2)C2=C(CC(C)(C)CC2=O)N1,49.5% (inactive)
13,O=c1oc2ccc(F)cc2c(=O)n1-c1ccc(Br)cc1F,-55.4% (active)
14,O=c1oc2ccc(I)cc2c(=O)n1-c1ccc(I)cc1F,-73.3% (active)
15,O=c1oc2ccc(I)cc2c(=O)n1-c1ccc(F)cc1F,-43.9% (active)
16,Cn1cc([C@@H]2Nc3ccc4[nH]ncc4c3[C@H]3[C@H]4CCC(C4)[C@H]32)c(C(F)(F)F)n1,8.35% (active)
17,O=C(Nc1ccc(Cl)cc1F)c1cc(Br)ccc1O,-62.9% (active)
18,O=c1oc2ccc(Cl)cc2c(=O)n1-c1ccc(I)cc1F,-75.5% (active)
19,O=C(Nc1ccc(I)cc1F)c1cc(Cl)ccc1O,-64.4% (active)
